# The whole screen tested about 360,000 compounds, of which about 1,300 (0.36%) were called active. For the sample, actives were picked, then their nearest neighbours and some compounds at random. Unmarked numbers belong to inactive results. No stated cut-off is given here; in the data, active means inhibition above about 19%; inactive means the rest.
# Test system: T-cell receptor (TCR)
# Assay: inhibitors of human TCR-CD3 interaction, primary screen, biochemical, fluorescence, TAMRA-labeled TCR probe (AID 651800);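 further: recombinant mutant TCR 2C K166C tagged with TAMRA read by polarization; 0% = receptor in buffer alone and 100% = receptor with positive control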
# Conditions: at 9.4 µM, hits give high values
row,SMILES,inhibition
1,COc1ccccc1C(=O)NCC(=O)OCC(=O)NNC(=O)c1ccc(Br)cc1,7.36%
2,COc1ccc(/C(=N\O)c2nccc3cc(OC)c(OC)cc23)cc1OC,37.5% (active)
3,COC(=O)Cc1nnn2c1[C@H](C)[C@H](c1ccccc1Br)OCC2,-3.6%
4,Cc1ccc(-c2nn(-c3ccccc3)cc2C(=O)Nc2cccc(S(=O)(=O)N3CCOCC3)c2)cc1,2.85%
5,COC(=O)C1=C(C)NC(=S)NC1c1ccc(OC)cc1 (centres undefined),0.64%
6,Nc1nc(CC(=O)CSc2ccc(Cl)cc2)nc(Nc2ccc(F)cc2)n1,4.84%
7,CC(C)(C)c1ccc(S(=O)(=O)NCC2CCN(C(=O)C(=O)c3cc4ccccc4o3)CC2)cc1,-7.28%
8,COC(=O)C1=C(C(=O)OC)C2C=C(C(C)C)C1C(=O)C2(C)O (centres undefined),-5.88%
9,CN1C(=O)CN2CCc3ccccc3C2c2cc(Cl)ccc21 (centres undefined),-2.81%
10,Cc1ccc(NC(=O)N2c3ccccc3SC2c2ccco2)c(C)c1 (centres undefined),1.82%
11,COc1cccc(CNC(=O)[C@H]2CCCN2C(=O)[C@H]2CCCN2C(=O)c2ccc(F)cc2)c1,5.75%
12,COc1ccc(-c2ccccc2C2Cc3nnccc3CN2C(=O)Nc2ccccc2)cc1 (centres undefined),-1.6%
13,O=C(NNC(=O)c1ccccc1O)c1ccccc1O,40% (active)
14,CSc1ccc(Oc2cccc3c2S(=O)(=O)N([C@H](C)c2ccccc2)C[C@@H](COCc2ccccc2)O3)cc1C,11.5%
15,CC(C)(C)n1nc(C2CC2)c(Br)c1NC(=O)c1ccccc1F,-0.36%
16,COc1ccc(NC(=O)N(C)C[C@@H]2OCCCC[C@@H](C)Oc3ccc(NC(=O)NC4CCCCC4)cc3C(=O)N([C@H](C)CO)C[C@@H]2C)cc1,4.84%
17,CC(=O)N(C)c1ccc(NC(=O)Nc2cccc3ccccc23)cc1,-3.94%
18,C=CCN=C1NC(c2ccccc2)C(C(=O)OC)=C(C)N1Cc1ccc(C(F)(F)F)cc1 (centres undefined),-2.66%
19,Cc1c(Cl)cccc1NC(=O)CCC(=O)N/N=C/c1ccco1,1.69%
20,CCCCc1ccc(NC(=O)CN2C(=O)NC(Cc3ccccc3)C2=O)cc1 (centres undefined),-0.34%
21,Cc1cc2nc3c(=O)[nH]c(=O)nc-3n(C[C@H](O)[C@H](O)[C@H](O)CO)c2cc1C,19.9% (active)
22,O=C(N/N=C/c1ccco1)c1ccc(C(=O)N/N=C/c2ccco2)o1,21.8% (active)
23,O=C(NN=Cc1ccco1)C(=O)Nc1ccc(Cl)c([N+](=O)[O-])c1,3.53%
24,Oc1ccc(N=Cc2sc3ccccc3c2Cl)cc1,89.3% (active)
25,CC(C)[C@@H](C)/C=C/[C@@H](C)[C@H]1CC[C@@H]2[C@]1(C)CCC1[C@]23C=C[C@]2(C[C@@H](O)CC[C@]12C)N(c1ccc([N+](=O)[O-])cn1)O3 (some centres undefined),0.39%
26,O=C1Nc2ccccc2C1=NN=Cc1ccco1,4.85%
27,COCc1[nH]nc2c1C(c1ccccc1)N(c1ccccc1)C2=O (centres undefined),5.26%

row,SMILES,inhibition
1,O=c1ccc2c(-c3ccccc3S(=O)(=O)O)c3ccc(O)c(O)c3oc-2c1O,33.4% (active)
2,Cc1cc(C(=O)CCC(=O)NNC(=O)c2ccccc2O)c(C)s1,25.6% (active)
3,C[C@H](O)[C@@H]1C(=O)N2CCc3c([nH]c4c(-c5ccc6c(c5)OCO6)cccc34)[C@@H]2C[C@@H]1N(C)C(=O)c1ccco1,-0.59%
4,CCC(=O)NC(=S)Nc1ccc(NC(=O)c2ccco2)c(Cl)c1,27.1% (active)
5,CN1CCCc2nc(-c3ccccc3)ccc21,3.5%
6,COc1cccc(CNC(=O)[C@H]2CCCN2C(=O)[C@H]2CCCN2C(=O)c2cc(F)cc(F)c2)c1,-6.91%
7,CN(C)CCNC(=O)Cc1ccc([N+](=O)[O-])cc1,6.84%
8,Cc1cc(OC(=O)NCCc2ccc(F)cc2)ccc1F,1.4%
9,Cc1nn(C)cc1N1C(=O)c2cccc3c(N)ccc(c23)C1=O,38% (active)
10,O=C1C(Cc2ccc(O)cc2)NC(=S)N1Cc1ccccc1 (centres undefined),25.9% (active)
11,CCOc1[nH]n(-c2ccc(Cl)cc2)c(=O)c1C=Nc1ccc(O)cc1,28% (active)
12,CC(C)CC1NC(=O)c2cc(Cl)ccc2-n2c1nc1ccccc1c2=O (centres undefined),3.77%
13,O=C(CCNC(=O)c1ccccc1Cl)NN=Cc1ccco1,-5.52%
14,N#Cc1ccc(OCCCN2CCC(C(O)(c3ccccc3)c3ccccc3)CC2)c(F)c1,-1.37%
15,Cc1ccc2nc(CN(C)C(=O)[C@@H](Cc3ccccc3)NC(=O)[C@H]3O[C@@H](n4ccc(=O)[nH]c4=O)[C@H](O)[C@@H]3O)[nH]c2c1,3.29%
16,COc1ccccc1C(=O)N1O[C@]23C=C[C@]14C[C@@H](O)CC[C@]4(C)C2CC[C@]1(C)[C@@H]([C@H](C)/C=C/[C@H](C)C(C)C)CC[C@H]13 (some centres undefined),-1.2%
17,C[C@@H]1ON(C)[C@H]2C[C@H]3c4cc(N5CCOCC5)ccc4CCN3C[C@@H]12,7.02%
18,COc1cc(C(=O)NCC2(c3ccccc3)CCCC2)ccc1OC(C)C,35.4% (active)
19,CC[C@H](NC(=O)[C@H](Cc1ccccc1)NC(=O)[C@H]1O[C@@H](n2cnc3c(=O)[nH]c(N)nc32)[C@H](O)[C@@H]1O)c1ccccc1,1.67%
20,COc1ccc(-c2ccc3c(n2)CCCN3S(=O)(=O)c2ccc(C)cc2)cc1,-3.11%
21,COc1ccccc1C(CNC(=O)c1ccc(C)c(S(=O)(=O)N2CCCCC2)c1)N(C)C (centres undefined),-9.01%
22,COC(=O)C1=C(C)N(Cc2cccc(C(F)(F)F)c2)C(=NCc2ccccc2)NC1c1ccc(Cl)cc1 (centres undefined),7.39%
23,CSc1nc(N(C)NC(=O)c2cccc(C)c2)c2ccccc2n1,-2.67%
24,O=c1c2ccccc2c(-c2ccccc2)nn1-c1ccccn1,26.3% (active)
25,COC(=O)[C@]12C[C@H](CC(=O)NCc3ccc(C)o3)C(=O)N(CCC3=CCCCC3)C1=C[C@H](C(C)(C)C)O[C@@H]2C,-1.26%
26,CSc1ccc(/C=N/N2CCN(Cc3ccccc3Cl)CC2)cc1,-2.6%
27,COCCOC(=O)c1sc(=S)n(CCOC)c1N,38.1% (active)

row,SMILES,inhibition
1,Cc1ccc(C)c(NC(=O)CN(C)C(=O)COc2ccc3ccccc3c2)c1,-2.17%
2,COC(=O)c1cc2c(c3c4cc(F)ccc4n(S(=O)(=O)c4ccccc4)c13)C(=O)N(Cc1ccccc1OC)C2,2.91%
3,Cc1ccc(C(=O)NCC(=O)O)cc1S(=O)(=O)N1CCCCC1,21.8% (active)
4,COc1ccc(/C=C/c2c(-c3cccc(C)c3)oc3ccc(-c4ccc5c(c4)OCO5)cc23)cc1,-3.78%
5,COCc1cc(N2CCN(C(=O)OC(C)(C)C)C[C@@H]2C)ccc1N1CCN(Cc2ccccc2)[C@H](C)C1,-5.69%
6,COc1ccccc1-c1ccc([C@@H]2C[C@H]3[C@H](CON3C)CN2S(=O)(=O)c2cc(Cl)cc(Cl)c2)cc1,-0.88%
7,Cc1ccc(Cc2cnc(N)s2)o1,20.7% (active)
8,CN(C)C(=O)c1cccn(Cc2cccc(C(F)(F)F)c2)c1=O,4.33%
9,O=C(CCN1C(=O)c2ccccc2C1=O)NNC(=O)c1ccc(Cl)cc1Cl,-3.56%
10,Nc1ccn([C@@H]2O[C@H](C(=O)N[C@H]3CCCCNC3=O)[C@@H](O)[C@H]2O)c(=O)n1,1.09%
11,COCCCNC(=S)NNC(=O)C(O)(c1ccccc1)c1ccccc1,24.9% (active)
12,COc1cc(OC)cc(-c2c(-c3cccs3)c3cc(-c4ccc(OC)nc4)ccc3n2C)c1,-3.68%
13,COC(=O)[C@H](CC(C)C)NS(=O)(=O)c1c(F)cccc1F,-1.84%
14,O=C(Nc1cccc2ccccc12)NC1CC1,10.8%
15,COC(=O)C1=C(C)N(Cc2ccccc2C(F)(F)F)C(=NCC2CC2)NC1c1cccc(Cl)c1 (centres undefined),5.09%
16,Cc1nn(Cc2ccc(Cl)cc2)c(Cl)c1/C=N/NC(=O)CNc1ccccc1F,4.16%
17,C#CCOCCOCCOCCNc1nc(N2CCN(C(=O)C([C@@H](C)CC)n3cc(C(N)COC(=O)C(F)(F)F)nn3)CC2)nc(N2CCN(C(=O)[C@H](Cc3ccc(O)cc3)n3cc(C(N)[C@H](C)CC)nn3)CC2)n1 (some centres undefined),1.55%
18,Cc1scc(C(=O)NNC(=S)NCc2ccccc2)c1C,3.75%
19,CC(NC(=O)c1ccccc1F)c1cccc2ccccc12 (centres undefined),-0.21%
20,O=C(Nc1ccccc1)c1ccccc1Br,-6.01%
21,COC(=O)C1=C(C)N(Cc2ccc(C(F)(F)F)cc2)C(=NCc2ccc(C(F)(F)F)cc2)NC1c1cccc(Cl)c1 (centres undefined),1.76%
22,C=CCN=C1NC(c2cccc(C(F)(F)F)c2)C(C(=O)OC)=C(C)N1C (centres undefined),-6.24%
23,Cc1cc2ccccc2n1CCNC(=O)COc1ccc2ccccc2c1,60.3% (active)
24,O=C(O)Cn1cnc2c(NCc3ccccc3)ncnc21,-4.94%
25,CC(=O)c1ccc(S(=O)(=O)NCC2CCN(C(=O)C(=O)c3cccs3)CC2)cc1,-11.4%

# Source: PubChem BioAssay AID651800 (The Scripps Research Institute Molecular Screening Center, 2012)
